For seven compounds, growth results are on record in PubChem BioAssay (NCI).

Holding throughout (experiment): NCI-60 one-dose screen, 48 h (100 = growth as untreated, 0 = no growth, -100 = all killed)
Assay [1] has as its system HCT-15 colon. As to conditions: 10 µM unless noted.
In assay [2] the test system is HT29 colon. The following applies: 10 µM unless noted.
Assay [3] relates to SNB-75 CNS. As to conditions: 10 µM unless noted.
For assay [4], the system named is SNB-19 CNS. As to conditions: 10 µM unless noted.
For assay [5], the system named is U251 CNS. As to conditions: 10 µM unless noted.
Assay [6] relates to PC-3 prostate. The following applies: 10 µM unless noted.
In assay [7] the test system is SK-MEL-5 melanoma. As to conditions: 10 µM unless noted.
Assay [8] has as its system UACC-62 melanoma. The following applies: 10 µM.
Assay [9] deals with LOX IMVI melanoma. The following applies: 10 µM unless noted.
Assay [10] concerns SK-MEL-28 melanoma. The following applies: 10 µM.
The test system of assay [11] is SK-MEL-2 melanoma. As to conditions: 10 µM unless noted.
Assay [12] relates to EKVX NSCLC. As to conditions: 10 µM unless noted.
Assay [13] deals with SN12C renal. The following applies: 10 µM unless noted.
Assay [14] deals with UO-31 renal. As to conditions: 10 µM unless noted.
The test system of assay [15] is ACHN renal. As to conditions: 10 µM unless noted.
Assay [16] has as its system CAKI-1 renal. The following applies: 10 µM unless noted.
The test system of assay [17] is A498 renal. The following applies: 10 µM unless noted.
Assay [18] relates to HL-60(TB) leukemia. The following applies: 10 µM unless noted.
For assay [19], the system named is CCRF-CEM leukemia. The following applies: 10 µM unless noted.
In assay [20] the test system is MOLT-4 leukemia. As to conditions: 10 µM unless noted.

The structures appear in SMILES notation. Values joined by “and” are separate entries in the source; they are usually repeats but may differ in a detail not shown here. Equal values may be shown once. About 83,000 compounds went through this panel and 20% of them were active in at least one assay; those are over-represented in the sample as a whole.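 Assay: single dose, 48 h. Readout: percent growth (0 = no net growth; negative = cell death). Active: <10.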 Active and inactive are the calls of the source.

Take `CCOC(=O)C(NC(=O)C(Cc1ccc(N(CCCl)CCCl)cc1)NC(C)=O)C(C)C` (stereo not drawn): the growth is 94.9% (inactive) in assay [1]; 67.1% (inactive) in [2]; 85.9% (inactive) in [3]; 90.6% (inactive) in [4]; 73.7% (inactive) in assay [5]; 67.4% (inactive) in assay [6]. Also, the growth was 97.7% (inactive) in assay [7]; 83.1% (inactive) in [8]; 66.1% (inactive) in assay [9]; 101% (inactive) in assay [10]; 92.7% (inactive) in [11]; 97.6% (inactive) in assay [12]. Further, the growth is 76.2% (inactive) in assay [13]; 82.5% (inactive) in assay [14]; 42.7% (inactive) in assay [15]; 40.8% (inactive) in assay [16]; 107% (inactive) in assay [17]; 44.9% (inactive) in assay [18]. The growth in assay [19] is 71.7% (inactive); in assay [20], 56.6% (inactive).

With `CO[C@H](/C(C)=C/C=C/C(C)=C/c1coc(C)n1)[C@H](C)[C@H]1C[C@@H](O)[C@@]2(C)O[C@H]2/C=C/[C@@H](C)[C@@H]2C[C@@H](CC(=O)O2)C[C@H]2O[C@@H]2C(=O)O1`, the growth was -31% (active) in assay [1]; -23.2% (active) in [2]; -46.7% (active) in assay [3]; 21.2% (inactive) in assay [4]; 3.46% (active) in assay [5]; -14.4% (active) in assay [6]. Moreover, the growth in [7] was -18.7% (active); in [8], 8.74% (active); in [9] it was 13.1% (inactive); in assay [11], 51.4% (inactive); in assay [12], 39.6% (inactive); in assay [13] it was 48.7% (inactive). Besides, the growth in assay [14] was 20.7% (inactive); in assay [15], -10.3% (active); in assay [16], 15% (inactive); in [17], 26.1% (inactive); in [18], -36.9% (active); in assay [19] it was -3.89% (active). The growth in assay [20] was 9.7% (active).

`CC(=O)O[C@H]1C[C@@H]2OC3C=C(C)CCC3(C)[C@@]1(C)[C@@]21CO1` (stereo partly drawn): the growth was -0.358% (active) and -0.281% (active) in [1]; -32.2% (active) and -30.6% (active) in [2]; 11.2% (inactive) and -18.3% (active) in assay [3]; -0.212% (active) and 0.0305% (active) in [4]; -8.47% (active) and -17.4% (active) in assay [5]; -2.24% (active) and -4.21% (active) in assay [6]. The growth in [7] is -47.8% (active) and -66.8% (active); in [8], -16.6% (active) and -10.1% (active); in [9] it was -58.9% (active) and -21.5% (active); in assay [10], -24.3% (active) and -29.8% (active); in assay [11] it was -72.2% (active) and -53.9% (active); in assay [12], -13.7% (active) and -15.6% (active). Also, the growth in assay [13] is -9.69% (active) and 0.846% (active); in assay [14], -5.32% (active) and -11.9% (active); in assay [15] it was -34.8% (active) and -29.9% (active); in assay [16], -16.9% (active) and -24.9% (active); in [17] it was -38.7% (active); in [18], -42% (active). For the same compound, the growth in assay [19] was 2.26% (active); in [20], -15.6% (active) and -30.2% (active).

`Cc1cc(N=Nc2ccccc2C)ccc1N`: the growth in [1] was 84.9% (inactive); in [2], 103% (inactive); in [3] it was 42.5% (inactive); in [4], 69.7% (inactive); in [5], 74.9% (inactive); in [7], 79.3% (inactive). Further, the growth is 74% (inactive) in assay [8]; 71.5% (inactive) in assay [9]; 99.4% (inactive) in assay [10]; 127% (inactive) in assay [11]; 71.9% (inactive) in [12]; 28.9% (inactive) in assay [13]. Also, the growth in assay [14] was 19.3% (inactive); in assay [15] it was 85.3% (inactive); in assay [16], 54.7% (inactive); in [18], 8.96% (active); in [19] it was 4.33% (active); in assay [20] it was 29.3% (inactive).

As to `CC[C@@]1(O)C(=O)OCc2c1cc1n(c2=O)Cc2cc3ccccc3nc2-1`, the growth in assay [1] was -18.7% (active); in [2] it was -31.8% (active); in assay [3], -41.8% (active); in [4] it was -0.517% (active); in assay [5], -31.6% (active); in assay [6] it was -22.3% (active). Also, the growth in assay [7] is -83.9% (active); in assay [8], -49.1% (active); in assay [9], -62.4% (active); in assay [11], -20.7% (active); in assay [12] it was 13.5% (inactive); in [13], 13.5% (inactive). Moreover, the growth in [14] was -59.6% (active); in [15], -72.6% (active); in assay [16] it was -37.9% (active); in assay [17] it was -77.4% (active); in assay [19] it was -28.1% (active); in assay [20], -17.4% (active).

`Oc1cc[c]([Hg][Cl])cc1`: the growth was 91.4% (inactive) in assay [1]; 100% (inactive) in assay [2]; 92.3% (inactive) in assay [3]; 100% (inactive) in assay [4]; 85.9% (inactive) in assay [5]; 99.7% (inactive) in assay [6]. Also, the growth was 74.5% (inactive) in assay [7]; 92.1% (inactive) in [8]; 71.3% (inactive) in assay [9]; 74.5% (inactive) in [10]; 70.2% (inactive) in [11]; 98.9% (inactive) in [13]. Moreover, the growth in assay [14] is 100% (inactive); in assay [15] it was 99% (inactive); in assay [16], 110% (inactive); in assay [17], 107% (inactive); in assay [18] it was 102% (inactive); in [19], 55.2% (inactive). For the same compound, the growth in assay [20] was 65.2% (inactive).

For `COC1CC(CC2CCC(C)C(C(C)C(=O)O)O2)OC2(OC(C)(C3CCC(C)(C4OC(C5OC(O)(CO)C(C)CC5C)CC4C)O3)CC2C)C1C` (stereo not drawn), the growth in assay [1] was 5.7% (active); in assay [2], -0.662% (active); in [3], -60.6% (active); in assay [4], -2.87% (active); in assay [5] it was 3.01% (active); in assay [6] it was 5.39% (active). The growth in assay [7] is -96.3% (active); in [8], -98.8% (active); in assay [9], 11.3% (inactive); in assay [11], -61.3% (active); in assay [12] it was 19.1% (inactive); in assay [13], 17.1% (inactive). Further, the growth in [14] is 13.3% (inactive); in assay [15], 16.2% (inactive); in assay [16], 8.78% (active); in assay [17] it was -68.8% (active); in assay [18], -56% (active); in [19], -27.1% (active). In addition, the growth in assay [20] is -36.2% (active).
